The structures appear in SMILES notation.

The term inhibition denotes the change of the read-out against control, counted positive when it falls.

The target in assay [1] is Protein kinase C gamma type (Homo sapiens) (UniProt P05129). The following applies: at 1 µM.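 Further: each value is an averaged percent inhibition of the enzyme.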
In assay [2] the target is T1, Protein kinase C iota type (Homo sapiens) (UniProt P41743).
T1 sequence (whole entry): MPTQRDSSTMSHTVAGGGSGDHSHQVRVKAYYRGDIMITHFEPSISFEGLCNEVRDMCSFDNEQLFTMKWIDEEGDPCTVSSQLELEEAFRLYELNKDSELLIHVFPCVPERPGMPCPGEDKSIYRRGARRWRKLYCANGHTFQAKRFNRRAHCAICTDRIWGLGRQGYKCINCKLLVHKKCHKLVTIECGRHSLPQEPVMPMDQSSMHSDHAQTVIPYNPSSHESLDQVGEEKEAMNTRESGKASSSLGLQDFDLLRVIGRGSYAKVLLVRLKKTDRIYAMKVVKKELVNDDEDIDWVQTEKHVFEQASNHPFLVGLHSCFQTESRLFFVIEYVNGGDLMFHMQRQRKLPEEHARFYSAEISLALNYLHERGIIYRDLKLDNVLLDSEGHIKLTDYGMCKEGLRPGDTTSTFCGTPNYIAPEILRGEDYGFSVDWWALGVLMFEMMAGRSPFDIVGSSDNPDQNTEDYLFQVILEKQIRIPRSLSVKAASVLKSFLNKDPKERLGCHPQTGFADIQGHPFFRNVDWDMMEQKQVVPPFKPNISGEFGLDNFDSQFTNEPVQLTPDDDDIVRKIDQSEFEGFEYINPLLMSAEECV
The following applies: at 0.1 µM.

Assay [3] addresses T1, Protein kinase C iota type (Homo sapiens). The following applies: at 1 µM.
Assay [4] concerns the target Protein kinase C theta type (Homo sapiens) (UniProt Q04759). The following applies: at 0.1 µM.
For assay [5] the target is unchanged. The following applies: at 1 µM.
Assay [6] deals with Protein kinase C beta type (Homo sapiens) (UniProt P05771). The following applies: at 0.1 µM.
Chain of Protein kinase C beta type (Homo sapiens) (P05771 2-671 limits assumed): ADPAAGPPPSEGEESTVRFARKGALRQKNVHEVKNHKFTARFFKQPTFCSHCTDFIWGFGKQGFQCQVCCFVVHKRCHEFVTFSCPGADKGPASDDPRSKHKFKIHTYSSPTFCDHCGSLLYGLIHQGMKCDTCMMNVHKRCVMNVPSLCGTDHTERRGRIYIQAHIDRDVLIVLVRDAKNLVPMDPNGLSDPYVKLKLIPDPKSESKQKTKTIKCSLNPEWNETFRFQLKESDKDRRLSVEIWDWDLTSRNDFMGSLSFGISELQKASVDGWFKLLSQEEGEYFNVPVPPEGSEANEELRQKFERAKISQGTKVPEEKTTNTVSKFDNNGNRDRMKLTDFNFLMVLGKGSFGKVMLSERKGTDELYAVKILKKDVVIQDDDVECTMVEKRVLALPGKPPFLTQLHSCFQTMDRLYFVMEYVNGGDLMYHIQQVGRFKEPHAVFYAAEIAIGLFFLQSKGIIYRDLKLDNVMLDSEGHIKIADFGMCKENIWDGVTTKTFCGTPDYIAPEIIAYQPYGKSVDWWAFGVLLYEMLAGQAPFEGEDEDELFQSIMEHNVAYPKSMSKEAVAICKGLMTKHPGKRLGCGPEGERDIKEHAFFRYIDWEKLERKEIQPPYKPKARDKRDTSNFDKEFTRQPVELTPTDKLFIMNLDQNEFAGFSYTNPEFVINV
Assay [7] has the same target. The following applies: at 1 µM.
Assay [8] concerns the target T2, Serine/threonine-protein kinase D1 (Homo sapiens) (UniProt Q15139).
T2 sequence (whole entry): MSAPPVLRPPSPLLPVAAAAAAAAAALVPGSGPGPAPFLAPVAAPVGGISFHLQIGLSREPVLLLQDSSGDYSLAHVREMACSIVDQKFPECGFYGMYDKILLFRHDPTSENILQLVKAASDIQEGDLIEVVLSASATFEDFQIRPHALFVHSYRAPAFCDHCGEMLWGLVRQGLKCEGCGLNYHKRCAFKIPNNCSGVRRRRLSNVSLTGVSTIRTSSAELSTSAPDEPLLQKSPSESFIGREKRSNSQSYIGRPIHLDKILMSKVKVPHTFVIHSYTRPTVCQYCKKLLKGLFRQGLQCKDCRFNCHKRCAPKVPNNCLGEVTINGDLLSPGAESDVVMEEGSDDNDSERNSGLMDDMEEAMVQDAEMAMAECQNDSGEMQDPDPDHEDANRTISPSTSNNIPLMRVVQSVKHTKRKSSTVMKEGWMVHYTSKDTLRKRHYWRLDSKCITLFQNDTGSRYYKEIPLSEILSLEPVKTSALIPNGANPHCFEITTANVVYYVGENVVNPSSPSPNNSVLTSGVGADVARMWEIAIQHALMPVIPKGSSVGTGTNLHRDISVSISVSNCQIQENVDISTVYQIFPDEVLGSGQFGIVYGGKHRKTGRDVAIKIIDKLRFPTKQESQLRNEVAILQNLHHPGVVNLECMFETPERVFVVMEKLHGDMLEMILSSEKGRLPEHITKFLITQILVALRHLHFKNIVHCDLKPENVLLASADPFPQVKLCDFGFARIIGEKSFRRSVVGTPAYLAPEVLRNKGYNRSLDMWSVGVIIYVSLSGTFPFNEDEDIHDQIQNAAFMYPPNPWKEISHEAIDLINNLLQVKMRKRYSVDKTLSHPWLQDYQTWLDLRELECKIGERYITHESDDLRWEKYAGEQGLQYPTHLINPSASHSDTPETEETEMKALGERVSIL
The following applies: at 0.1 µM.

Assay [9] concerns the target T2, Serine/threonine-protein kinase D1 (Homo sapiens). The following applies: at 1 µM.
Assay [10] addresses T3, Serine/threonine-protein kinase D2 (Homo sapiens) (UniProt Q9BZL6).
T3 sequence (whole entry): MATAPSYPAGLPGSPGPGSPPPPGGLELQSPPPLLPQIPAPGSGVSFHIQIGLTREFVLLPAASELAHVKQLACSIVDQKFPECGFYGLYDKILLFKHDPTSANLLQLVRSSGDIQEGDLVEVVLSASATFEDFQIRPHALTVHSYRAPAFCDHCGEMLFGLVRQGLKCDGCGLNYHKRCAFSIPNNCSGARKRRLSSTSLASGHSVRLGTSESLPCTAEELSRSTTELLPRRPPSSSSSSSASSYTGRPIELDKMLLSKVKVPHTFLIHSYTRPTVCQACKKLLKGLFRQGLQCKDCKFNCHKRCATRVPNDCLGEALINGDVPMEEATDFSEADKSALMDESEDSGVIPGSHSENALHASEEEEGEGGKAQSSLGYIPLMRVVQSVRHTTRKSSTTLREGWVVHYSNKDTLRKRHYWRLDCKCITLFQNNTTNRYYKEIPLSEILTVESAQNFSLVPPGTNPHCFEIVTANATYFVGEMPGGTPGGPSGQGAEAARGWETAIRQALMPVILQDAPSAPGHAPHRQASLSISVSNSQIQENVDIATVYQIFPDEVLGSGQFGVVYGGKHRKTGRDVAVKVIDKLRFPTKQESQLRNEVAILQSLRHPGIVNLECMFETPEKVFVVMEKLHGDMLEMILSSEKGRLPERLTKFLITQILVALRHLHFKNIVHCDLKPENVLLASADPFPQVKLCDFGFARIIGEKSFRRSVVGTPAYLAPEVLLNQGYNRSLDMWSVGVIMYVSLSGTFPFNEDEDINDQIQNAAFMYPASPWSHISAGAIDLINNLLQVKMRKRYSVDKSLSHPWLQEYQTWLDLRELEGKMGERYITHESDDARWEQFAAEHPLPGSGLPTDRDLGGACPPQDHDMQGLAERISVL
The following applies: at 0.1 µM.

Assay [11] has as its target T3, Serine/threonine-protein kinase D2 (Homo sapiens). The following applies: at 1 µM.
The target in assay [12] is T4, Serine/threonine-protein kinase D3 (Homo sapiens) (UniProt O94806).
T4 sequence (whole entry): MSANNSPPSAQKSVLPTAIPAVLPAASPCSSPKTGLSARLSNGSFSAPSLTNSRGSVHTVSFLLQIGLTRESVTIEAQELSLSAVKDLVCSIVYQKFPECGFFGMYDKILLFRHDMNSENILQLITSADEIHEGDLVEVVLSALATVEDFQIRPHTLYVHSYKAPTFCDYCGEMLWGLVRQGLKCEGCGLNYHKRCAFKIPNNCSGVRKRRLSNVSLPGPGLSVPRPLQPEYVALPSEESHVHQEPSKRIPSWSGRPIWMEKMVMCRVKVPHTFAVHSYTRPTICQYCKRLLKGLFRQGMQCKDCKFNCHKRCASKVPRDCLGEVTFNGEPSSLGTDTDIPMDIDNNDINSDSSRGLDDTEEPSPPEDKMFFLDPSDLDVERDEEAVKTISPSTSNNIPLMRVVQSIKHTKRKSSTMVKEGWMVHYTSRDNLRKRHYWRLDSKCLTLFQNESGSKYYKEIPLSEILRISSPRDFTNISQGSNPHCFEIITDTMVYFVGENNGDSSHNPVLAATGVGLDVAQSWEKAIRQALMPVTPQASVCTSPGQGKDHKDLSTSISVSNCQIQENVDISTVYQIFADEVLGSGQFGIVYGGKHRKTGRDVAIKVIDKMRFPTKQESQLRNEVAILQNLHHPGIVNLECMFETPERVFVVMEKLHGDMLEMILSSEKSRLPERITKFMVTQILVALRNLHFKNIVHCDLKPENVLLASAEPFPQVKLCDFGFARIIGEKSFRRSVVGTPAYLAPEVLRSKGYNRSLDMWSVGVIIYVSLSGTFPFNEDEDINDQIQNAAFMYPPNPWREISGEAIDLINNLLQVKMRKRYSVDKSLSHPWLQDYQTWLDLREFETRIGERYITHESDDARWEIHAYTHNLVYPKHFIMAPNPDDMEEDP
The following applies: at 0.1 µM.

In assay [13] the target is T4, Serine/threonine-protein kinase D3 (Homo sapiens). The following applies: at 1 µM.
Assay [14] has as its target T5, cGMP-dependent protein kinase 1 (Homo sapiens) (UniProt Q13976).
T5 sequence (whole entry): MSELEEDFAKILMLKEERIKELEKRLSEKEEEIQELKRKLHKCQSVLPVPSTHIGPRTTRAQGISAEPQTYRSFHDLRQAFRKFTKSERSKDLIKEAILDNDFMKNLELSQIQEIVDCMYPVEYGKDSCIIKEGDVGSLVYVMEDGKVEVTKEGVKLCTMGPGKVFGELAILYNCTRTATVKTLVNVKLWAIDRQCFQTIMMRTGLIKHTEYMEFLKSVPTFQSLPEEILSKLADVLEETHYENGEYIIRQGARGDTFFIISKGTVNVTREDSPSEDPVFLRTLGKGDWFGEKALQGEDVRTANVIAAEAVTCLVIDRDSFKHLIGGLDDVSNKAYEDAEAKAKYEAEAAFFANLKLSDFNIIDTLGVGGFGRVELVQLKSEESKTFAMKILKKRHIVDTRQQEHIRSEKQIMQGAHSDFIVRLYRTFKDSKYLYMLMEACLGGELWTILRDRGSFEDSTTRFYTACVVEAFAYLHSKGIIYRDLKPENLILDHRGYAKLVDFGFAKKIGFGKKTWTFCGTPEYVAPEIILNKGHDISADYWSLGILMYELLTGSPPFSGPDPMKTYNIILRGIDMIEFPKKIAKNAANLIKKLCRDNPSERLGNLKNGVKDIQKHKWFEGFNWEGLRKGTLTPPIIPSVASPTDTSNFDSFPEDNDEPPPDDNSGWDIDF
The following applies: at 0.1 µM.

For assay [15], the target named is T5, cGMP-dependent protein kinase 1 (Homo sapiens). The following applies: at 1 µM.
Assay [16] addresses T6, cGMP-dependent protein kinase 2 (Homo sapiens) (UniProt Q13237).
T6 sequence (whole entry): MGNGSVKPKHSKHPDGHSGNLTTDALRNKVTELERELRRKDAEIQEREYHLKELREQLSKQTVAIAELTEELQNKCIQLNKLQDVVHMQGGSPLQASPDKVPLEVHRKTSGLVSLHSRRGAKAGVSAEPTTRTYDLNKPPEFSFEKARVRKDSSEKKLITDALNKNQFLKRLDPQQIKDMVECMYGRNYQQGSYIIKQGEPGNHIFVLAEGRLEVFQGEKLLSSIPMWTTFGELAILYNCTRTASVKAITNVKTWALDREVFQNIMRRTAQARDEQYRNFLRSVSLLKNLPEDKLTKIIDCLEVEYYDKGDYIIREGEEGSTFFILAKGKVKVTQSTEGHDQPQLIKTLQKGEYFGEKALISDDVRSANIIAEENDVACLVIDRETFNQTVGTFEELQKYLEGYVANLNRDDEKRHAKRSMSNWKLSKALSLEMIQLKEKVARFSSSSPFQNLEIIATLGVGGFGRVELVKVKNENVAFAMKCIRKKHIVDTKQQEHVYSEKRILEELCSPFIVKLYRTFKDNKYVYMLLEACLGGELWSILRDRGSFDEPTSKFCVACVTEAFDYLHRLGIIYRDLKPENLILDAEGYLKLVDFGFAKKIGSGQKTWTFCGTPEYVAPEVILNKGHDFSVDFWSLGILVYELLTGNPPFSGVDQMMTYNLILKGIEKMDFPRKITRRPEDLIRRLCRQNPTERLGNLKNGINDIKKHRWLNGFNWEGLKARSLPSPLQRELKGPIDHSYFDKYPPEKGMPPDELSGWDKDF
The following applies: at 0.1 µM.

Assay [17] deals with T6, cGMP-dependent protein kinase 2 (Homo sapiens). The following applies: at 1 µM.
Assay [18] deals with T7, cAMP-dependent protein kinase catalytic subunit PRKX (Homo sapiens) (UniProt P51817).
T7 sequence (whole entry): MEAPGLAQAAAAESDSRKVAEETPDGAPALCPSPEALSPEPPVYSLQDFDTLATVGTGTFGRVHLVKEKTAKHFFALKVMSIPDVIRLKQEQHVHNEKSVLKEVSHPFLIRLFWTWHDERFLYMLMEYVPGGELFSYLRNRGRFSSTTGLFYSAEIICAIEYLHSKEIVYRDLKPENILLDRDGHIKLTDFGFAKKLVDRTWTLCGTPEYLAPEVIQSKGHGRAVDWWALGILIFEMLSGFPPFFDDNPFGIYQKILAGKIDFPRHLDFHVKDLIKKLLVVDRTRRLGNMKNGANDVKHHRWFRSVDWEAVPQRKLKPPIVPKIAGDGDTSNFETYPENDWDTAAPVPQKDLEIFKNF
The following applies: at 0.1 µM.

Assay [19] addresses T7, cAMP-dependent protein kinase catalytic subunit PRKX (Homo sapiens). The following applies: at 1 µM.
The target in assay [20] is Rho-associated protein kinase 1 (Homo sapiens) (UniProt Q13464). The following applies: at 0.1 µM.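 Further: values are mean percent inhibition of ROCK1.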
Chain of Rho-associated protein kinase 1 (Homo sapiens) (Q13464 2-1354 limits assumed): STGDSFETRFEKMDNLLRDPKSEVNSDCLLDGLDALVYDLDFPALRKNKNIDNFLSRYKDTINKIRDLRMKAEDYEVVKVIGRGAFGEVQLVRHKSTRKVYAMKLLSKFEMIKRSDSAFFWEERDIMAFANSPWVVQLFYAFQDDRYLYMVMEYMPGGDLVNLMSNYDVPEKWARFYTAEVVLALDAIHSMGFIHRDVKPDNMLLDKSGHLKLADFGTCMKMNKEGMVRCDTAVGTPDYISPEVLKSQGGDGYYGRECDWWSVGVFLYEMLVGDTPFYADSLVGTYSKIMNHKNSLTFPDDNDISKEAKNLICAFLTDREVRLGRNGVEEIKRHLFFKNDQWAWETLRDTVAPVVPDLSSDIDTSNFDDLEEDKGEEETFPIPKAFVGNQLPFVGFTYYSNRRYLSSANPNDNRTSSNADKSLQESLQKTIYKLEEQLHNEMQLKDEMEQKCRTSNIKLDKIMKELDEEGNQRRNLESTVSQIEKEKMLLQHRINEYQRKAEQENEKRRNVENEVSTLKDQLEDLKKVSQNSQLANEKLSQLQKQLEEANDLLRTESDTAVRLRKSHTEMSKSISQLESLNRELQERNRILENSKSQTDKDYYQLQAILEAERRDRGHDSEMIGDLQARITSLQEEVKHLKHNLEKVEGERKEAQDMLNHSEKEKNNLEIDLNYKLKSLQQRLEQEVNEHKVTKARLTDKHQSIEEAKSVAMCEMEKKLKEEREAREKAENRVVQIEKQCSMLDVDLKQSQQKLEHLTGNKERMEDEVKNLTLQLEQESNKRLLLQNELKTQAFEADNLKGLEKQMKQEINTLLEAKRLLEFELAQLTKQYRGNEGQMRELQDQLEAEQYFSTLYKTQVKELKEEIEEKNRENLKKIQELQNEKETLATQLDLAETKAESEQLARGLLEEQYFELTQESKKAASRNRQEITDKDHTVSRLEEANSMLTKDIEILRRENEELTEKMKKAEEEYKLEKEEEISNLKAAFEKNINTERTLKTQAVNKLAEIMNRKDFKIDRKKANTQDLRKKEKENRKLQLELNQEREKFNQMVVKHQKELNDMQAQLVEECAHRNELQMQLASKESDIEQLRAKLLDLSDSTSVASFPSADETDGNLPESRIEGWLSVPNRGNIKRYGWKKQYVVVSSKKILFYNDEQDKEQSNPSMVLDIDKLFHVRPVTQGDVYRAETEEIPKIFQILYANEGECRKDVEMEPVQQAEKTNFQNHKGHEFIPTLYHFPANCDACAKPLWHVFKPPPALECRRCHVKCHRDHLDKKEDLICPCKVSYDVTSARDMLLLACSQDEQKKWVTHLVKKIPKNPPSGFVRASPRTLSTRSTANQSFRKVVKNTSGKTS

Chain of Protein kinase C theta type (Homo sapiens) (Q04759 whole entry, looked up): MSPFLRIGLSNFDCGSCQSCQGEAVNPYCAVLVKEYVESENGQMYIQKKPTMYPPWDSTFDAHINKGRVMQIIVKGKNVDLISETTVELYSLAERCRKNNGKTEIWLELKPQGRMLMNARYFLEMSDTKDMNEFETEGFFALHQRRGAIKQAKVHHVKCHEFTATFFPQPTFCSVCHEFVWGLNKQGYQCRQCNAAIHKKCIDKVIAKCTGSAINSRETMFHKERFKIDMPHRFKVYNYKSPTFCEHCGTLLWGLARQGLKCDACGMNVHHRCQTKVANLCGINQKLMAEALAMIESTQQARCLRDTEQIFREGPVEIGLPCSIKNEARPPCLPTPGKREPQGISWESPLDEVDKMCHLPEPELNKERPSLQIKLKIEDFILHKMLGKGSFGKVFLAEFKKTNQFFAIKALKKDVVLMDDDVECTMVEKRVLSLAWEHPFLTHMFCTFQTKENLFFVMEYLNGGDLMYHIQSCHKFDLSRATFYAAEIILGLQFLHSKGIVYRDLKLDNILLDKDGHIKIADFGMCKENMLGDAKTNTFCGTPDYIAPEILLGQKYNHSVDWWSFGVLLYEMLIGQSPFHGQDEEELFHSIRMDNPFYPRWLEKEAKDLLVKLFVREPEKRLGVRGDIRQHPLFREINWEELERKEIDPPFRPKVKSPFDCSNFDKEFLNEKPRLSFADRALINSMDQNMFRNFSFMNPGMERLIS

In the case of `NS(=O)(=O)c1ccc(Nc2cc(-c3ccc(O)c(F)c3)n[nH]2)cc1`, the inhibition was -0.85% in assay [1]; -0.61% in assay [2]; 0.05% in assay [3]; -1.75% in assay [4]; -1.1% in assay [5]; -0.96% in [6]. Further, the inhibition is 0.72% in assay [7]; -1.96% in assay [8]; 4.59% in assay [9]; -2.32% in assay [10]; 2.89% in assay [11]; -2.85% in assay [12]. Moreover, the inhibition in assay [13] was 0.82%; in assay [14], -1.74%; in assay [15], -1%; in assay [16] it was -1.16%; in [17] it was 0.01%; in [18] it was -0.97%. Also, the inhibition is -1.36% in [19] and -0.2% in assay [20].
In the case of `CNC(=O)c1cncc(/C=C/c2c(C)cccc2C)c1`, the inhibition in assay [1] was 0.78%; in assay [2], -1.41%; in assay [3], -1.56%; in [4] it was -0.68%; in assay [5], 0.76%; in assay [6], -0.12%. For the same molecule, the inhibition in assay [7] was 1.01%; in [8], -2.84%; in assay [9], -2.47%; in assay [10], -2.56%; in assay [11], -2.22%; in assay [12], -2.33%. Also, the inhibition is -3.04% in assay [13]; -0.33% in assay [14]; 4.28% in assay [15]; 0.8% in assay [16]; 1.58% in assay [17]; 0.26% in assay [18]. The inhibition is 0.53% in [19] and -0.35% in assay [20].

For the origin of these results see ChEMBL document CHEMBL1961873, “Compounds: GSK PKIS; Assays: Nanosyn kinase panel” (2012).
